log2 fold change data for 30 targets are collected here from the supplement of paper PMC10849652.

Targets with a hit are over-represented here; the source holds about 7,900 in all. About 0.6% of all pairs of compound and target were hits. Values without a mark were called inactive.

Chain of UniProt Q86XT9 (Q86XT9 whole entry, looked up): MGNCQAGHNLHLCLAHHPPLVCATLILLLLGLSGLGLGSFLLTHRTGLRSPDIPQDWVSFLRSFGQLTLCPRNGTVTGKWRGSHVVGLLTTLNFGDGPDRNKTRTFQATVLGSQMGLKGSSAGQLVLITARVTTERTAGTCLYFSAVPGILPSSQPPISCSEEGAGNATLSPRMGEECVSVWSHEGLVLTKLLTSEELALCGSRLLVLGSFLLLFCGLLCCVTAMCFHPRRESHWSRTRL
Chain of UniProt Q96ET8 (Q96ET8 whole entry, looked up): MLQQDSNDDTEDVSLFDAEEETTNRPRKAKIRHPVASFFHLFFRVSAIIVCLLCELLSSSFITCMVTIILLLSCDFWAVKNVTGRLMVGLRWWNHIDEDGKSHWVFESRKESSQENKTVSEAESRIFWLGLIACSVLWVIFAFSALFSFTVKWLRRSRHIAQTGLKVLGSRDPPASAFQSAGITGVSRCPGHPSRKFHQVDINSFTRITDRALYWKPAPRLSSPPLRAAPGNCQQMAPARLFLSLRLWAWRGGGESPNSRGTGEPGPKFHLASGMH
Chain of UniProt Q9NVA4 (Q9NVA4 whole entry, looked up): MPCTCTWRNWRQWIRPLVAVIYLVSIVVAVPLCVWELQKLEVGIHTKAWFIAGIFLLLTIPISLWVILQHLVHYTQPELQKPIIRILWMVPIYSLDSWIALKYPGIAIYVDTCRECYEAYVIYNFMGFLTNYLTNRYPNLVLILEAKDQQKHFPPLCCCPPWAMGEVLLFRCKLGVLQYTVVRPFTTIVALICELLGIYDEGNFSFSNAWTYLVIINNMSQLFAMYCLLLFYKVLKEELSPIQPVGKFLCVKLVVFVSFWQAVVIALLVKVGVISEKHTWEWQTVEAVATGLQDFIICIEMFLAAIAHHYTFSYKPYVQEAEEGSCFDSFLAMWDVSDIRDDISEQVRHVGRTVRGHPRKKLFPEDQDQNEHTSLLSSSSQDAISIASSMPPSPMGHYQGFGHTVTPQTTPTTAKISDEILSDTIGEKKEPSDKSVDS
Chain of UniProt Q8N2K1 (Q8N2K1 whole entry, looked up): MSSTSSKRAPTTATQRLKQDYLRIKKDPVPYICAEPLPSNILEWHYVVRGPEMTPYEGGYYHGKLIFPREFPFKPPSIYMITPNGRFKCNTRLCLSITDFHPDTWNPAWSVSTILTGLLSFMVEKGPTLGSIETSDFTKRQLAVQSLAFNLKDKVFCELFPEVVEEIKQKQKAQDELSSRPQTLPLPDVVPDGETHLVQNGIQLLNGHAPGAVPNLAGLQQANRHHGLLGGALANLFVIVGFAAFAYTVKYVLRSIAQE
Chain of UniProt P51668 (P51668 whole entry, looked up): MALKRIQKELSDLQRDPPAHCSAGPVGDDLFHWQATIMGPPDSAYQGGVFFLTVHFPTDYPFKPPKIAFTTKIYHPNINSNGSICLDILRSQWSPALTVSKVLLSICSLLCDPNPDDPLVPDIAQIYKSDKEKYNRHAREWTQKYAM
Chain of UniProt P98170 (P98170 whole entry, looked up): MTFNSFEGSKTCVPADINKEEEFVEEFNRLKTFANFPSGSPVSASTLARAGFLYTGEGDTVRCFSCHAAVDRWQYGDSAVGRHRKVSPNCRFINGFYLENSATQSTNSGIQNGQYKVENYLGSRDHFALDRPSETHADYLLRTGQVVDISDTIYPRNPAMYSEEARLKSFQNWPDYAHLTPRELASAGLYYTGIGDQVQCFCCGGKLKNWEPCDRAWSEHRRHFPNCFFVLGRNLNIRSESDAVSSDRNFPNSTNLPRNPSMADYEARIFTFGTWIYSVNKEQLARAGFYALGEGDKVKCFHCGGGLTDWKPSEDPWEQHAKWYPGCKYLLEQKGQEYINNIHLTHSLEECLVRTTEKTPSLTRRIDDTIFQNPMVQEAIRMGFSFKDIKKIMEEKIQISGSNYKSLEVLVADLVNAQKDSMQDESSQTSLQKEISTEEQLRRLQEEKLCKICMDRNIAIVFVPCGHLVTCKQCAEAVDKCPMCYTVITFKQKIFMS
Chain of UniProt Q16881 (Q16881 whole entry, looked up): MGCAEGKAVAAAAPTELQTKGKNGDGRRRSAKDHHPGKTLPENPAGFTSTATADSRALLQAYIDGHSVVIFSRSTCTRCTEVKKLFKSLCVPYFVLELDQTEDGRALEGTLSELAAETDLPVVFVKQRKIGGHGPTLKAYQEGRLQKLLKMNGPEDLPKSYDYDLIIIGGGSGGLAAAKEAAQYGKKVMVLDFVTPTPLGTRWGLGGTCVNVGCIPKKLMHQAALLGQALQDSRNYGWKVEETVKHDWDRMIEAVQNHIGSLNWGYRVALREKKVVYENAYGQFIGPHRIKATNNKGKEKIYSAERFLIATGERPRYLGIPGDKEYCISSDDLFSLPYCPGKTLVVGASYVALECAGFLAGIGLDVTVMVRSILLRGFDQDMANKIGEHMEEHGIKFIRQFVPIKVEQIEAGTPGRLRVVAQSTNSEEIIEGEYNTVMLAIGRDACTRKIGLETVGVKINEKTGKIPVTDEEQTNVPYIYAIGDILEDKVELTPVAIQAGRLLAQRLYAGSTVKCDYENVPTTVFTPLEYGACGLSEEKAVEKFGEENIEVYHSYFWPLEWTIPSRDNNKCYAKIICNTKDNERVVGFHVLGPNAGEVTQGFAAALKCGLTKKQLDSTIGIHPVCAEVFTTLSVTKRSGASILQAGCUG
Chain of UniProt Q9HCN3 (Q9HCN3 whole entry, looked up): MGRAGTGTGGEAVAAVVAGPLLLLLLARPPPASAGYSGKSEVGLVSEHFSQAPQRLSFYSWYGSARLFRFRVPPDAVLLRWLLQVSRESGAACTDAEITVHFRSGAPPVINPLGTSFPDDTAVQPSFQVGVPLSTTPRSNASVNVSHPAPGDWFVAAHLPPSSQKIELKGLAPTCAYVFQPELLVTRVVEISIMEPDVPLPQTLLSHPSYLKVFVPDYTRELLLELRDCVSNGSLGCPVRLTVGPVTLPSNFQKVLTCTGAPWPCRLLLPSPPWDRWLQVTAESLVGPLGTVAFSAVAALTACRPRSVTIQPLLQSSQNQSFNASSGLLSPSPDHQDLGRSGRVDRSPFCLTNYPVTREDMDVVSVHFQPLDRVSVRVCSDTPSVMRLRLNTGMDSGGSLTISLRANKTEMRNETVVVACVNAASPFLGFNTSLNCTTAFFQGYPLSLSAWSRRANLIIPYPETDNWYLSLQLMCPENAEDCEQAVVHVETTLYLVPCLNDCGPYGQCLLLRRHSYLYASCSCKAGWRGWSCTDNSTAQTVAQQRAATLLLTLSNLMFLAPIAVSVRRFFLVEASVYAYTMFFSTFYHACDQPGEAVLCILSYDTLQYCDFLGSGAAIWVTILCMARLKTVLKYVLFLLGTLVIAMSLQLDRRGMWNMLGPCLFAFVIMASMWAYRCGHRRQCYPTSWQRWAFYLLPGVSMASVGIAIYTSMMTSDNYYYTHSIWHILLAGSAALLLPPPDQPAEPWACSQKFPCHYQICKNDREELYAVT
Chain of UniProt P36406 (P36406 whole entry, looked up): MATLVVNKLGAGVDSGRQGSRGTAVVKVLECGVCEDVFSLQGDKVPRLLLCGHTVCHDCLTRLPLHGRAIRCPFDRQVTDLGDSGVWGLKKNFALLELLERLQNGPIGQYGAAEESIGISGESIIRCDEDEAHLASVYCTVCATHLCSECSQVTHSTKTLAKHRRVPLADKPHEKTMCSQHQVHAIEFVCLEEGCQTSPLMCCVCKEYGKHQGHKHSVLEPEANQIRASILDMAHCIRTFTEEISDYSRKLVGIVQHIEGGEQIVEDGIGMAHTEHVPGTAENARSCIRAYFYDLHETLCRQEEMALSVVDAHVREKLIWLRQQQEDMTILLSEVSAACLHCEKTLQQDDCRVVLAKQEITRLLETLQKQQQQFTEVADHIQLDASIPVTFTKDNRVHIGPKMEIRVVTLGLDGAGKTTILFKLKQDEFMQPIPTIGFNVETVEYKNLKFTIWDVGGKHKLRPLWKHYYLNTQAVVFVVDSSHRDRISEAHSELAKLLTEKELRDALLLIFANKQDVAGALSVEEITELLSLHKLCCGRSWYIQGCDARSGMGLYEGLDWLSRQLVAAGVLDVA
Chain of UniProt Q5U3C3 (Q5U3C3 whole entry, looked up): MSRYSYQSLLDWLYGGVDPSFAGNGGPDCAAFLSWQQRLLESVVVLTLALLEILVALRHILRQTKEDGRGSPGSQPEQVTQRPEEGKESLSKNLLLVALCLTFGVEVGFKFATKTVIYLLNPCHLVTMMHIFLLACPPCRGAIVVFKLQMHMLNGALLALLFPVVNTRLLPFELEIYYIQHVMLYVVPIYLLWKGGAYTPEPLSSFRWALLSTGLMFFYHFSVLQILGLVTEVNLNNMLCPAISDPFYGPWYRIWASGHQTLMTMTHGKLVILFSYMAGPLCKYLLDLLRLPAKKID
Chain of UniProt Q5VZI3 (Q5VZI3 whole entry, looked up): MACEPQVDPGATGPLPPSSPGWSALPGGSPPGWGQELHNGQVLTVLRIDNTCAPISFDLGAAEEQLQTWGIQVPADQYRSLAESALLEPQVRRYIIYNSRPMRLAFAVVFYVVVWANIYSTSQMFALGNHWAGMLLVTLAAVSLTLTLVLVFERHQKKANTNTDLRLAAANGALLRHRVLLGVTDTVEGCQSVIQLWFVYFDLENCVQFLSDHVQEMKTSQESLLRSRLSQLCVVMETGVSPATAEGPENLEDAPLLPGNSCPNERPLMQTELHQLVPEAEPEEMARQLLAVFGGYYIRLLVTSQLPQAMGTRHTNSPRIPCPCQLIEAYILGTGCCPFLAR
Chain of UniProt P61960 (P61960 whole entry, looked up): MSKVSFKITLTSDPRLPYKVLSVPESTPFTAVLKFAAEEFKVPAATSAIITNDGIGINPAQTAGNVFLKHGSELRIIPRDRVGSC
Chain of UniProt Q9NUM4 (Q9NUM4 whole entry, looked up): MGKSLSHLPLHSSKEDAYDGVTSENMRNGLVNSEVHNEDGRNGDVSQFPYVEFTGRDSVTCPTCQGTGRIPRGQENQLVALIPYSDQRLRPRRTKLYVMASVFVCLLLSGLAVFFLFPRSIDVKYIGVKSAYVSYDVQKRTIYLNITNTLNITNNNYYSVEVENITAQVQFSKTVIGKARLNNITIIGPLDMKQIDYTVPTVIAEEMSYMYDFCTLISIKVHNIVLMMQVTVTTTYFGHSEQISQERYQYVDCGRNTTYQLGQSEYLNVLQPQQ

Compound in the first assay: CN1C2=C(C3=C1C(=O)N(N=C3)CC4=CC(=CC=C4)N)SC(=C2)S(=O)C
Description: log2 fold change, soluble protein after heating vs DMSO (PISA); higher = thermal stabilisation; K562 cells, 10 uM, 30 min; active = over 0.2 and 3.5 SD of the protein, either way, in both replicates (recomputed). The method, boiled down: (§1)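 Aliquots of K562 cells (2×10^6 cells/mL) treated with 10 μM compound for 30 min were heated for 3 min over 48°C-58°C. After pooling and extraction in PBS with 0.5% NP-40 at 4°C, soluble protein from a 21,000xg, 90 min spin was quantified by TMTpro 16plex LC-MS/MS with channel sums equalised. Thermal stability is expressed against control samples, from duplicates, as a log2 fold change.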
In the case of TVP23C (UniProt Q96ET8), the log2 fold change was 0.

In the case of WARS1 (UniProt G3V227), the log2 fold change is 0.207.

Consider TMEM104 (UniProt Q8NE00), for which the log2 fold change was 0.12. On the same count and under the same terms, to TMEM268 isoform 3 (UniProt Q5VZI3) belongs 0.025; to TMEM164 (UniProt Q5U3C3), -0.001. Still for that read-out and setting: then XRCC1 (UniProt P18887), with -0.192; and UBE2J2 isoform 3 (UniProt Q8N2K1), with -0.055; and VDAC1 (UniProt C9JI87), with 0.21.

Regarding TMEM8A (UniProt Q9HCN3), the log2 fold change is 0.082. Still for that read-out and setting: to TRIM5 (UniProt Q9C035) belongs 0.25; to XIAP (UniProt P98170), -0.101.

For the target UFM1 isoform 2 (UniProt P61960), the log2 fold change was 0.004. Take TRIM23 (UniProt P36406): the log2 fold change was -0.116. On the same count and under the same terms, then VWA3B isoform 6 (UniProt Q502W6), with -0.023. The same measure, in the same setting: then WDR46, A0A0G2JJL1, with 0.215; and TXNRD1 isoform 7 (UniProt Q16881), with 0.101; and WDR75 (UniProt Q8IWA0), with 0.166.

Take TRIQK (UniProt Q629K1): the log2 fold change was -0.04. The same measure, in the same setting: to XAB2 (UniProt Q9HCS7) belongs 0.026; to TOM1L2 (UniProt Q6ZVM7), -0.071; to U2AF1L5 (UniProt P0DN76), 0.112. Still for that read-out and setting: to TMEM184C (UniProt Q9NVA4) belongs -0.237; to TUBA4A (UniProt C9JJQ8), 0.114.

In the case of UBE2D1 (UniProt P51668), the log2 fold change was -0.109. Still for that read-out and setting: then TMEM219 (UniProt Q86XT9), with -0.085; and TMEM106B (UniProt Q9NUM4), with 0.012.

Compound in another assay: CN1CCC(CNc2ccc3ncc(-c4cccc(OC(F)(F)F)c4)n3n2)CC1
The assay is described as above. The method, boiled down: as §1
On to TVP23C (UniProt Q96ET8), for which the log2 fold change was -0.033. As to WDR4 isoform 3 (UniProt P57081), the log2 fold change is -0.036. For UBAP2L (UniProt F8W726), the log2 fold change was -0.027. Regarding TMEM104 (UniProt Q8NE00), the log2 fold change is 0.018. Take TMEM268 isoform 3 (UniProt Q5VZI3): the log2 fold change is -0.123. On the same count and under the same terms, then TMEM164 (UniProt Q5U3C3), with -0.021; and XRCC1 (UniProt P18887), with -0.239; and UBE2J2 isoform 3 (UniProt Q8N2K1), with 0.122. The same measure, in the same setting: to TMEM8A (UniProt Q9HCN3) belongs -0.104.

For XIAP (UniProt P98170), the log2 fold change is -0.131. On the same count and under the same terms, to UFM1 isoform 2 (UniProt P61960) belongs -0.005; to TRIM23 (UniProt P36406), -0.228; to VWA3B isoform 6 (UniProt Q502W6), -0.234. Same read-out and setting: to TXNRD1 isoform 7 (UniProt Q16881) belongs -0.028; to WARS1 (UniProt G3V277), -0.12; to TOM1 (UniProt O60784), -0.664 (active). The same measure, in the same setting: then TMEM184C (UniProt Q9NVA4), with -0.492 (active); and UBE2D1 (UniProt P51668), with -0.095; and TMEM219 (UniProt Q86XT9), with -0.029.

Regarding TMEM106B (UniProt Q9NUM4), the log2 fold change was -0.13.
